IL-1B inflam inh: qHTS for Inhibitors of Inflammasome Signaling: IL-1-beta AlphaLISA Primary Screen; THP-1 LPS/ATP IL-1B secretion, AlphaLISA, 16 h; stronger effect = lower value; activity change, % at 57.5 µM; 4.7% of 360,000 active; in the data active = activity change below about -50%; inconclusive = mostly about -30% to -49%; note: % is set by controls: 0 for no effect and ±100 for the full control effect
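THP-1 cells pretreated 1 hr with compounds (up to 57.5 uM final), then stimulated with LPS (250 ng/mL final) plus ATP (1.25 mM final); secreted IL-1B measured by AlphaLISA after 16 hr, decreased signal indicating inhibition.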
S-ASM inh: Inhibitors of Secretory Acid Sphingomyelinase (S-ASM): qHTS | Potency, µM (highest dose often 57.5 µM), inactives show at the top dose activity change, negative = inhibition, most hits filed as inhibitors | AID 504937, 2011 | Sphingomyelin phosphodiesterase (Homo sapiens), P17405 | 0.006% of 340,000 active | placental ASM, HMU-PC fluorogenic substrate, 60 min; note: potency is the fitted concentration of half-maximal effect
Target sequence (P17405 47-631 limits assumed): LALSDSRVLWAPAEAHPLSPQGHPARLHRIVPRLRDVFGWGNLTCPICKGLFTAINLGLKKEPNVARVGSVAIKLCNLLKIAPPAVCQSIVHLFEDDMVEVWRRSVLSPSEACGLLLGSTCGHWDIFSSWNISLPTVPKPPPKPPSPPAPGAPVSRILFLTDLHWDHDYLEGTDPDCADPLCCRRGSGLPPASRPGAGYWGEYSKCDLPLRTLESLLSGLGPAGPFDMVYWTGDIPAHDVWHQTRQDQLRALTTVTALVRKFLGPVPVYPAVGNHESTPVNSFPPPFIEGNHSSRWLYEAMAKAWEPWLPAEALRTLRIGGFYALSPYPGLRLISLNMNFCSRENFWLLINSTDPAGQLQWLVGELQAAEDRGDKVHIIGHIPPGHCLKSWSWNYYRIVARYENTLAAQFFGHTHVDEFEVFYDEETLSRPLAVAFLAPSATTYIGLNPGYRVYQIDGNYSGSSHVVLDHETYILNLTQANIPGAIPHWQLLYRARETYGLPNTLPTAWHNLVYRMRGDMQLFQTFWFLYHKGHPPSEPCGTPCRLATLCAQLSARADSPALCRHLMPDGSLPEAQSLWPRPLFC
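HMU-PC0 cleavage (9 uM final) by human placental ASM, 60 min at 37 °C following 10 min compound exposure at RT; stopped at pH 10, fluorescence Ex 386/Em 447 nm.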
HepG2 viability: qHTS for Inhibitors of TGF-b: Cytotox Counterscreen; HepG2 CAGA-GFP viability, ATP luminescence, 18 h; Potency, µM (titrated, usually from 46.1 µM), inactives show at the highest dose activity change, negative = cytotoxicity, usual class: cytotoxic; 0.76% of 410,000 active; note: potency is the fitted concentration of half-maximal effect
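HepG2 CAGA-GFP cells (1000/well, DMEM with 1% FBS) received compound, then TGF-beta at 500 pg/mL final, and were incubated 18 hours at 37 degrees C. Viability was read by CellTiter-Glo luminescence. Media-only wells were set as complete cell-killing and DMSO as no toxicity.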
TDP1 cell noCPT: qHTS for Inhibitors of human tyrosyl-DNA phosphodiesterase 1 (TDP1): qHTS in cells in absence of CPT; 15% of 420,000 active; AID 686978, 2013; DT40 Tdp1-/- hTDP1 cells, no CPT, ATP luminescence, 48 h; Potency, µM (highest dose often 46.2 µM), for the others: top-dose activity change, negative = growth inhibition, hits mostly inhibitors; note: potency is the fitted concentration of half-maximal effect; % is set by controls: 0 for no effect and ±100 for the full control effect; nearly all actives have a fitted effect of over 55% in size
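Compound effects on proliferation are scored in DT40 Tdp1-/-;hTDP1 cells in the absence of CPT. ATP levels (CellTiter-Glo luminescence) are recorded after a ≥48 hr, 37 °C incubation.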
TGFb SMAD3 inh: qHTS for Inhibitors of TGF-b. HepG2 CAGA-GFP TGF-b/SMAD3 reporter, GFP fluorescence, 18 h; TGF-beta stimulated, 500 pg/mL final. Potency, µM (highest dose often 46.1 µM), for the others: at the top dose activity, negative = inhibition, usual class: inhibitors. 1.2% of 410,000 active. AID 588855, 2011; note: potency is the fitted concentration of half-maximal effect; % is set by controls: 0 for no effect and ±100 for the full control effect; nearly all actives have a fitted effect of over 65% in size
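Read-out: total well GFP (ex488/em500-530) summed from mean per-cell fluorescence. Cells: HEPG2 CAGA-GFP, 1% FBS DMEM, 18 h at 37 degrees C with 500 pg/mL final TGF-beta. Unstimulated wells served as the full-inhibition control; stimulated DMSO wells = 0%.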
DT40 TDP1 CPT: qHTS for Inhibitors of human tyrosyl-DNA phosphodiesterase 1 (TDP1): qHTS in cells in presence of CPT | chicken DT40 Tdp1-/-;hTDP1 cells + 20 nM CPT, ATP luminescence, 48 h | Potency, µM (top dose mostly 46.2 µM), for inactives: top-dose activity change, negative = growth inhibition, hits mostly inhibitors | AID 686979, 2013 | 12% of 420,000 active; note: potency is the fitted concentration of half-maximal effect; % is set by controls: 0 for no effect and ±100 for the full control effect; nearly all actives have a fitted effect of over 55% in size
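Cell growth measured by CellTiter-Glo luminescence after a minimum 48 h, 37 C compound exposure with 20 nM CPT in Tdp1-knockout DT40 cells stably expressing hTDP1, seeded 400/well; qHTS titration format.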
* hit, by the source's call. Most compounds without a hit are left out; they make up all but 19% or so of the library. Unless noted, calls come from the whole dose curve; as a rule, active = well fitted curve in the direction sought with a large enough effect; inconclusive = small, poorly fitted or top-dose-only effect, or another doubt; inactive = no such curve, though single readings can be large; an effect the other way counts as inactive or inconclusive.

`CC(C)C[C@H]1CN(CCCC[C@H]2CNC(=O)C(=O)N2CCc2ccc(O)cc2)C(=O)C(=O)N1CCc1ccc(O)cc1` gave IL-1B inflam inh 0.0, TDP1 cell noCPT -16.8% and DT40 TDP1 CPT 3.8%.
`O=C(Cn1c(=O)oc2cccnc21)Nc1ccccc1Oc1ccc(Cl)cc1Cl` gave IL-1B inflam inh -71.2*, S-ASM inh -2.3%, HepG2 viability -3.1%, TDP1 cell noCPT -17.4%, TGFb SMAD3 inh 2.1% and DT40 TDP1 CPT -3.5%.
Screening COc1ccccc1C(=O)Nc1ncc2c(n1)CC(c1ccco1)CC2=O (stereo not given) returned IL-1B inflam inh -23.6, S-ASM inh -0.6%, HepG2 viability -1.5%, TDP1 cell noCPT inconclusive, TGFb SMAD3 inh -3.0% and DT40 TDP1 CPT inconclusive.
`COc1ccc(C2Nc3ccc(NC(C)=O)cc3C(=O)N2Cc2ccccc2)cc1COc1ccc(NC(C)=O)cc1` (stereo not given) gave TDP1 cell noCPT 17.8µM* and DT40 TDP1 CPT inconclusive.
`Cn1c(SCC(=O)Nc2ccc(C(N)=O)cc2)nc2c(c1=O)SCC2` gave IL-1B inflam inh 45.6, S-ASM inh -3.9%, HepG2 viability -1.4%, TDP1 cell noCPT -3.6%, TGFb SMAD3 inh -15.7% and DT40 TDP1 CPT 7.3%.
COCCn1cnc2c1c(=O)n(Cc1ccccc1C#N)c(=O)n2Cc1ccccc1 was read as IL-1B inflam inh -4.2, S-ASM inh 1.2%, HepG2 viability 13.2%, TDP1 cell noCPT -18.4%, TGFb SMAD3 inh 0.5% and DT40 TDP1 CPT -21.2%.
Screening C=CCn1c(SC(C)C(=O)NCCC2=CCCCC2)nc2ccccc2c1=O (stereo not given) returned IL-1B inflam inh -5.5, S-ASM inh -5.4%, HepG2 viability 9.6%, TDP1 cell noCPT inconclusive, TGFb SMAD3 inh 0.0% and DT40 TDP1 CPT inconclusive.
Screening CCCC[C@@H](CN[C@H](C)CNC)NCC1CCC(C(C)(C)C)CC1 (stereo not given in full) returned IL-1B inflam inh -67.0*, S-ASM inh 7.8%, HepG2 viability 17.8µM*, TDP1 cell noCPT 6.51µM*, TGFb SMAD3 inh inconclusive and DT40 TDP1 CPT 5.8µM*.
`CCC(Sc1nc2ccccc2c(=O)n1CCc1ccc(OC)c(OC)c1)C(=O)N(CC)CC` (stereo not given) gave HepG2 viability -27.5%, TDP1 cell noCPT 6.51µM*, TGFb SMAD3 inh inconclusive and DT40 TDP1 CPT 6.51µM*.
O=[N+]([O-])c1ccc(SCCO)nc1SCCO was read as IL-1B inflam inh 7.2, S-ASM inh -4.9%, HepG2 viability 7.7%, TDP1 cell noCPT inconclusive, TGFb SMAD3 inh 13.6% and DT40 TDP1 CPT 14.6%.
Screening Cc1cccc(NC(=O)NNS(=O)(=O)c2ccc(F)cc2)c1 returned IL-1B inflam inh -2.0, S-ASM inh 1.4%, HepG2 viability -28.2%, TDP1 cell noCPT -27.2%, TGFb SMAD3 inh -18.6% and DT40 TDP1 CPT -9.5%.
O=C(Nc1ccc(N2CCN(C(=O)c3ccco3)CC2)cc1)c1ccco1 was read as IL-1B inflam inh -3.1, S-ASM inh -0.9%, HepG2 viability 6.4%, TDP1 cell noCPT 5.0%, TGFb SMAD3 inh -0.3% and DT40 TDP1 CPT -0.2%.
`COc1ccccc1N(C)S(=O)(=O)c1ccc(C(=O)NCC(C)C)cc1` gave IL-1B inflam inh 16.2, S-ASM inh 4.3%, HepG2 viability -2.1%, TDP1 cell noCPT inconclusive, TGFb SMAD3 inh 2.8% and DT40 TDP1 CPT -20.1%.
COC(=O)[C@@]1(Sc2ccc(C)cc2)CC(=O)N(c2ccc(Cl)cc2)[C@@H]1c1ccccc1 was read as IL-1B inflam inh 18.0, TDP1 cell noCPT 20.6µM* and DT40 TDP1 CPT inconclusive.
`CC(C)(C)N1C(=O)c2ccccc2NC(=O)C1C(=O)Nc1ccc(N2CCOCC2)cc1` (stereo not given) gave IL-1B inflam inh -4.3, TDP1 cell noCPT 5.8% and DT40 TDP1 CPT -0.9%.
Screening CCOC(=O)Cn1c(C)cc(=O)c2ccccc21 returned IL-1B inflam inh inconclusive, S-ASM inh 0.1%, HepG2 viability -1.8%, TDP1 cell noCPT 8.3%, TGFb SMAD3 inh -4.2% and DT40 TDP1 CPT -3.3%.
For O=Cc1c(-c2ccccc2)cc2oc3ccccc3cc1-2 the results were IL-1B inflam inh 4.2, S-ASM inh -2.3%, HepG2 viability -14.1%, TDP1 cell noCPT 13µM*, TGFb SMAD3 inh -4.7% and DT40 TDP1 CPT inconclusive.
COc1ccc([C@H]2N[C@]3(CCCN(Cc4ccc(Br)cc4)C3=O)[C@H]3C(=O)N(Cc4ccccc4)C(=O)[C@@H]23)cc1 was read as IL-1B inflam inh -12.0, HepG2 viability -4.9%, TDP1 cell noCPT 14.6µM*, TGFb SMAD3 inh 2.0% and DT40 TDP1 CPT inconclusive.
Screening CCn1c(/C=C/c2ccc(O)c(O)c2)nc2ccccc2c1=O returned IL-1B inflam inh -18.6, S-ASM inh -6.3%, HepG2 viability -35.7%, TDP1 cell noCPT 6.51µM*, TGFb SMAD3 inh inconclusive and DT40 TDP1 CPT inconclusive.
Screening CCCCOc1ccc(CN2CCSCC2)cc1 returned IL-1B inflam inh 23.8, S-ASM inh -5.4%, HepG2 viability 5.0%, TDP1 cell noCPT -26.9%, TGFb SMAD3 inh -16.7% and DT40 TDP1 CPT inconclusive.
For CC(Oc1ccc(Cl)cc1Cl)C(=O)N(C)c1ccccc1 (stereo not given) the results were IL-1B inflam inh 30.9, S-ASM inh 3.0%, HepG2 viability -6.4%, TDP1 cell noCPT inconclusive, TGFb SMAD3 inh -22.1% and DT40 TDP1 CPT inconclusive.
Screening Cc1c(-n2c(SCC(C)C)nc3ccccc3c2=O)c(=O)n(-c2ccccc2)n1C returned IL-1B inflam inh -13.2, S-ASM inh 8.6%, HepG2 viability -37.1%, TDP1 cell noCPT inconclusive, TGFb SMAD3 inh -24.7% and DT40 TDP1 CPT inconclusive.
For CC(c1ccccc1)N1CCn2c(nc3cc(NC(=O)NC4CCCCC4)ccc32)C1 (stereo not given) the results were IL-1B inflam inh 76.8, S-ASM inh 92.8%, HepG2 viability -23.2%, TDP1 cell noCPT 22.4µM*, TGFb SMAD3 inh 50.7% and DT40 TDP1 CPT 22.4µM*.
`COc1cccc(C(=O)CC(=O)C(=O)Nc2cccc([N+](=O)[O-])c2C)c1` gave IL-1B inflam inh -92.5*, S-ASM inh -2.8%, HepG2 viability -40.9%, TDP1 cell noCPT 11.6µM*, TGFb SMAD3 inh -4.0% and DT40 TDP1 CPT 14.6µM*.
